According to PubChem BioAssay (NCATS):
Several values for one entry are separate records, joined by “and”; a condition that tells them apart may be missing. Equal entries are not always repeated. Inconclusive results are not listed. Entries that show only a call come without a potency. Values without a mark were called inactive. Activity calls are given as the source filed them. The call rests on the fitted dose curve; in most records, active means well fitted curve in the direction sought with a large enough effect; inconclusive means small, poorly fitted or top-dose-only effect, or another doubt; inactive means no such curve, though single readings can be large; an effect the other way counts as inactive or inconclusive.

What was measured:
[1] = molecular target: Cellular tumor antigen p53 (Homo sapiens) (UniProt P04637); assay: Primary qHTS for small molecule compounds that upregulate eGFP-tagged delta133p53alpha (in N-terminal) cells. (AID 2060322); conditions: NCI-H358 eGFP-delta133p53alpha fluorescence, 24 h; activation: hits give high values; further: nearly all actives have a fitted effect of over 75% in size; further: potency means the concentration at half of the fitted maximal effect; on activation: series mostly up to about 56 µM
Method in brief: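 NCI-H358 cells pre-induced 24 h with 10 ng/ml doxycycline to express N-terminal eGFP-delta133p53alpha, then dosed 24 h at 37C without doxycycline; fixed, Hoechst-stained, GFP intensity by laser scanning cytometry, normalized to DMSO (0%) and 57.5 uM 5-azacytidine (100%).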

[2] = molecular target: Aldehyde dehydrogenase, mitochondrial (Homo sapiens) (UniProt P05091); assay: qHTS for Inhibitors of the Aldehyde Dehydrogenase Family (ALDH2) Primary screen (AID 2061308); further: nearly all actives have a fitted effect of over 55% in size
[3] = molecular target: Retinaldehyde dehydrogenase 3 (Homo sapiens) (UniProt P47895); assay: qHTS for Inhibitors of the Aldehyde Dehydrogenase Family (ALDH1A3) Primary screen (AID 2061315)
[4] = BET inhibitor-based combinations targeting novel dependencies in MECOM-rearranged (r) AML: SET-2 cell line (AID 2202231); conditions: SET-2 AML cells viability, CellTiter-Glo luminescence, 48 h; viability: hits give low values, concentration not given here; further: nearly all actives have a fitted effect of over 35% in size; further: potency means the concentration at half of the fitted maximal effect
Method in brief: (§1)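 Luminescent ATP readout (CellTiter-Glo) after 48 hr drug exposure gives viability. Curves span 11 concentrations and are normalized to DMSO and empty wells. Activity is reported as area under the curve and its Z-transform within each cell line.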

[5] = BET inhibitor-based combinations targeting novel dependencies in MECOM-rearranged (r) AML: OCI-AML3 cell line (AID 2202232); conditions: Potency: OCI-AML3 viability; further: nearly all actives have a fitted effect of over 35% in size; further: potency means the concentration at half of the fitted maximal effect
Method in brief: as §1

[6] = BET inhibitor-based combinations targeting novel dependencies in MECOM-rearranged (r) AML: HNT-34 cell line (AID 2202234); further: nearly all actives have a fitted effect of over 35% in size; further: potency means the concentration at half of the fitted maximal effect
Method in brief: (§2)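 Luminescent ATP readout (CellTiter-Glo, 15 min at room temperature) after 48 hr drug exposure gave viability. Dose-response curves, normalized to DMSO and empty-well controls, were summarized as area under the curve and its mean-centred Z-score.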

[7] = BET inhibitor-based combinations targeting novel dependencies in MECOM-rearranged (r) AML: UCSD-AML1 cell line (AID 2202235); further: nearly all actives have a fitted effect of over 40% in size; further: potency means the concentration at half of the fitted maximal effect
Method in brief: as §2

[8] = BET inhibitor-based combinations targeting novel dependencies in MECOM-rearranged (r) AML: AML-194 cell line (AID 2202237; further: nearly all actives have a fitted effect of over 40% in size; further: potency means the concentration at half of the fitted maximal effect)
Method in brief: as §1

[9] = BET inhibitor-based combinations targeting novel dependencies in MECOM-rearranged (r) AML: MV-4-11 cell line (AID 2202233); further: potency means the concentration at half of the fitted maximal effect; nearly all actives have a fitted effect of over 45% in size
Method in brief: as §2

[10] = BET inhibitor-based combinations targeting novel dependencies in MECOM-rearranged (r) AML: AML-191 cell line (AID 2202236; further: nearly all actives have a fitted effect of over 35% in size; further: potency means the concentration at half of the fitted maximal effect)
Method in brief: as §1

Chain of Cellular tumor antigen p53 (Homo sapiens) (P04637 whole entry, looked up): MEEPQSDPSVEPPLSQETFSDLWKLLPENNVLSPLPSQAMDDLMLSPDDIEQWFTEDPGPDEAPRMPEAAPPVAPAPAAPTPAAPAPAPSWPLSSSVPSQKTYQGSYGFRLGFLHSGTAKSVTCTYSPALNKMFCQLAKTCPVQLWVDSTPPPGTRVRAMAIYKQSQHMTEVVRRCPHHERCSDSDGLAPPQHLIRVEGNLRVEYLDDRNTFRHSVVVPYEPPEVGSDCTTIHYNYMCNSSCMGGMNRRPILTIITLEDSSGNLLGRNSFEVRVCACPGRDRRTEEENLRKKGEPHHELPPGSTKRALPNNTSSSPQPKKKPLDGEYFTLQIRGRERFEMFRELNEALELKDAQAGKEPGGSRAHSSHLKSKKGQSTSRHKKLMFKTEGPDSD

| SMILES | activation [1] | Potency [2] | Potency [3] | Potency [4] | Potency [5] | Potency [6] | Potency [7] | Potency [8] | viability [4] [%] | Potency [9] | Potency [10] | Potency [1] |
| --- | --- | --- | --- | --- | --- | --- | --- | --- | --- | --- | --- | --- |
| CCCS(=O)(=O)Nc1ccc(F)c(C(=O)c2c[nH]c3ncc(Cl)cc23)c1F | 27.8% and 12.5% | inactive | inactive | 16.6 µM (active) | inactive | 11.8 µM (active) | inactive | inactive |  |  |  |  |
| CC(C)c1noc(N2CCC(COc3ccc(-c4ccc(S(C)(=O)=O)cc4)nc3)CC2)n1 | -0.134% and -12.9% | inactive | inactive | 11.8 µM (active) | 4.68 µM (active) | inactive | inactive | inactive |  |  |  |  |
| Cc1cc2c(cc1C1(c3ccc(C(=O)O)cn3)CC1)C(C)(C)CCC2(C)C | -11.7% and 0.333% | inactive | inactive |  |  | inactive | inactive |  | 114 | 0.0209 µM (active) | inactive |  |
| C[C@@H]1CN(Cc2ccc(F)cc2)[C@@H](C)CN1C(=O)c1cc2c(C(=O)C(=O)N(C)C)cn(C)c2cc1Cl | 10.3% and -3.57% | inactive | inactive |  | inactive | inactive | inactive | inactive | 94.6 |  |  |  |
| CCOc1cc2ncc(C#N)c(Nc3ccc(OCc4ccccn4)c(Cl)c3)c2cc1NC(=O)/C=C/CN(C)C |  | inactive | inactive | 4.68 µM (active) | 5.9 µM (active) | 1.32 µM (active) | 3.72 µM (active) | 5.25 µM (active) |  |  | 5.25 µM (active) | 9.28 µM (active) |
| N#C[C@@H]1C[C@@H]2C[C@@H]2N1C(=O)[C@@H](N)C12CC3CC(CC(O)(C3)C1)C2 | -3% | inactive | inactive |  | inactive | inactive |  | 14.8 µM (active) | 110 |  |  |  |
